Screens: PubChem BioAssay, National Center for Advancing Translational Sciences (NCATS)
Shiga inhibitor = Shiga toxin inhibition; Vero cells, Shiga toxin protein synthesis inhibition reporter; inhibition, % at 38.7 µM; 290,000 compounds, 9.2% hits; in the data active means inhibition mostly above about 28%, no sharp cut-off; inactive means mostly below about 43%; further: 0% is about no effect
AmpC inh detg = AmpC beta-lactamase inhibition with detergent present; P00811; AmpC hydrolysis of nitrocefin, absorbance 480 nm, 0.01% Triton; Potency, µM (top dose mostly 114 µM), without a hit: at the highest dose activity change, negative = inhibition, most hits filed as inhibitors; 370,000 compounds, 0.041% hits; AID 485294;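 further: potency means the concentration at half of the fitted maximal effect; 0% = no-compound wells and -100% = no-enzyme wells; nearly all actives have a fitted effect of over 25% in size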
Target sequence (P00811 whole entry, looked up): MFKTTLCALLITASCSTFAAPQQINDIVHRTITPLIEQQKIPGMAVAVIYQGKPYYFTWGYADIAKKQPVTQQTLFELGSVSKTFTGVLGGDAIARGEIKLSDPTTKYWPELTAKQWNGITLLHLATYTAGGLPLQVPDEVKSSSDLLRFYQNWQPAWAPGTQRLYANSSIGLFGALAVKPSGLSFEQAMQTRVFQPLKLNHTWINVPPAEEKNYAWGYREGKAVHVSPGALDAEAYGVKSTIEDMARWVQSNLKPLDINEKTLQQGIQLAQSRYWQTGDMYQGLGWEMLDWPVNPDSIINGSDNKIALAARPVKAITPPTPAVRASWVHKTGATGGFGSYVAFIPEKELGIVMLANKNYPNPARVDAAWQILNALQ
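AmpC (5.3 nM in the dispensed reagent) in 20 mM phosphate pH 7.0 with 0.01% (detergent screen) or 0.0001% Triton X-100 was preincubated with compounds for 15 min at room temperature. Nitrocefin was then added from an 800 uM solution, and hydrolysis was followed at 480 nm.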
AmpC inh no detg = AmpC beta-lactamase inhibition without detergent | P00811 | AmpC nitrocefin hydrolysis, absorbance 480 nm, 0.0001% Triton | Potency, µM (highest dose often 57.1 µM), for the others: at the top dose activity change, negative = inhibition, actives largely listed as inhibitors | 330,000 compounds, 0.52% hits | AID 485341;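 further: potency means the concentration at half of the fitted maximal effect; plate controls were no compound for no effect and no enzyme for full effect; nearly all actives have a fitted effect of over 20% in size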
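20 mM phosphate pH 7.0 + 0.01% (detergent screen) or 0.0001% Triton X-100; 5.3 nM AmpC reagent; cpd preinc 15 min RT; nitrocefin (800 uM stock) to start; A480 q20 s × 4 min; Activity was normalised to no-enzyme and no-compound control wells.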
CHX counter = counter-screen hit for Shiga toxin inhibitors, cycloheximide; max response, %; cell reporter, cycloheximide protein synthesis inhibition counterscreen; 300,000 compounds, 12% hits; AID 2314; in the data active means max response mostly above about 13%, no sharp cut-off; inactive means mostly below about 14%; further: read at 38.3 µM for the half of the compounds with a filed dose; 0% is about no effect
SARS PLP yeast = inhibitors of SARS-CoV papain-like protease in yeast; Potency, µM (titrated, usually from 32.9 µM), for the others: top-dose activity, positive = growth rescue, most hits filed as activators; 330,000 compounds, 0.19% hits; S. cerevisiae expressing SARS-CoV PLpro, growth rescue; calls by dose curve; further: potency means the concentration at half of the fitted maximal effect; 0% is about no effect; nearly all actives have a fitted effect of over 55% in size
AMA1-RON2 inh = inhibitors of Plasmodium falciparum AMA1-RON2 interaction; Potency, µM (top dose mostly 58.2 µM), inactives show top-dose activity change, negative = inhibition, most hits filed as inhibitors; 360,000 compounds, 0.2% hits; AlphaScreen AMA1-biotinylated RON2 peptide binding;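 further: potency means the concentration at half of the fitted maximal effect; 0% = vehicle wells and -100% = peptide control; nearly all actives have a fitted effect of over 45% in size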
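AMA1 (3D7) with his tag at 25 nM final met compounds first, then biotinylated RON2 peptide at 25 nM; detection used donor plus acceptor beads, 10 µg/mL apiece, read by AlphaScreen after 30 min at room temperature.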
* = called active by the depositor; ? = inconclusive; . = no result given; [ ] = dose if it differs, or a comment. Many of the other results were omitted from the sample, so hits are more common in it than they were. Unless noted, the call rests on the fitted dose curve; in most records, active means well fitted curve in the direction sought with a large enough effect; inconclusive means small, poorly fitted or top-dose-only effect, or another doubt; inactive means no such curve, though single readings can be large; an effect the other way counts as inactive or inconclusive.

SMILES | Shiga inhibitor | AmpC inh detg | AmpC inh no detg | CHX counter | SARS PLP yeast | AMA1-RON2 inh
CC1(C)C(=O)Nc2ccccc2N1C(=O)COC(=O)c1cc(Cl)cc(Cl)c1 | . | . | -15.3% | . | 0.8% | -12.6%
Nc1c(C(=O)N2CCOCC2)sc2nc3c(cc12)CCC3 | 68.4* | -6.7% | -20.2% | 26.2* | -1.5% | 15.5%
O=C(CCNC(=O)Cn1ccc2ccccc2c1=O)NCCN1CCc2ccccc2C1 | 12.1 | -10.1% | 12.4% | -2.1 | 2.4% | -6.6%
CCOC(=O)C1CCN(C(=O)CNC(=O)c2nn(-c3ccc(OC)cc3)c(=O)c3ccccc23)CC1 | 27.6 | -9.2% | 104.2% | 27.4* | 0.4% | -14.4%
COc1cccc(-c2nc(-c3ccc4c(c3)NC(=O)CO4)cs2)c1 | 104.5* | -11.4% | -12.6% | 49.8* | -2.7% | 0.8%
C[C@]12CC[C@@H]3c4ccc(O)cc4CC[C@H]3[C@@H]1C[C@@H](O)[C@@H]2O | -7.4 | -5.8% | -20.4% | -2.5 | -17.2% | -1.2%
CC(C)N(CC(O)COc1ccc(CC(N)=O)cc1)CC(O)COc1ccc(CC(N)=O)cc1 (centres undefined) | -4.7 | -13.4% | -10.5% | -5.1 | 0.3% | -7.7%
CCOC(=O)c1cnn(-c2ccc([N+](=O)[O-])cc2)c1N | 17.9 | -11.5% | -20.5% | 14.9* | -0.9% | -3.5%
O=C(CSc1ncn[nH]1)Nc1nnc(-c2ccccc2)s1 | 91.3* | 1.7% | -8.7% | 66.8* | -0.2% | 54.9%
Cc1cc(N/N=C/c2ccc(F)cc2)nc(NCc2ccccc2)n1 | 45.8* | -11.4% | -35.1% | 22.4* | -1.6% | -18.3%
CCOC(=O)c1cnn(-c2ccc(C(F)(F)F)cn2)c1N | 77.4* | -17.0% | -14.3% | 40.2* | -3.9% | -3.4%
CC(C)n1c(=N)c(C(=O)NCc2ccccc2)cc2c(=O)n3ccccc3nc21 | . | 22.2% | . | . | . | .
CC(C)Cc1nnc(NC(=O)CCC(=O)N2CCN(c3ccccn3)CC2)s1 | -4.7 | ? | 5.4% | -0.8 | -1.9% | 1.0%
Cc1ccc(NC(=O)CS(=O)CC(=O)Nc2ccc(N3CCOCC3)cc2)cc1Cl (centres undefined) | 21.5 | ? | -1.5% | -3.1 | -8.7% | ?
COc1ccc(-n2nc(C(=O)NCC(=O)N3CCN(c4ccccc4F)CC3)c3ccccc3c2=O)cc1 | 23.8 | -2.4% | -0.5% | 5.9 | 2.0% | 0.0%
CN(C)C=C1C(=O)c2ccccc2C1=O | 64.8* | -15.0% | -16.3% | 27.4* | -9.3% | 8.8%
Cc1cccc(CNC(=O)CCCN2C(=O)CCn3nc(-c4cccn4C)cc32)c1 | . | 2.7% | . | . | . | .
CN(C)/C=C1\Cc2ccccc2C1=O | 112.9* | 5.5% | -12.2% | 45.7* | -2.2% | 7.0%
CCCOC(=O)c1ccc(Cn2nnc3sc4c(c3c2=O)CCC(C)C4)cc1 (centres undefined) | . | 20.7% | . | . | . | .
S=C(Nc1ccc(Cl)cc1)N1CCCC1 | 36.5 | ? | -16.7% | 29.7* | 21.0% | 20.0%
CCOC(=O)c1sc2nc(C3CC3)cc(-c3ccc(F)cc3)c2c1N | -17.7 | ? | -15.2% | -3.0 | -1.3% | 3.0%
CCOC(=O)CCn1cnc2onc(-c3ccccc3Cl)c2c1=O | . | 14.1% | . | . | . | .
O=C(NNC(=S)NCC1CCCO1)c1cc(Br)ccc1Cl (centres undefined) | -7.2 | -0.6% | -10.1% | 6.0 | 9.5% | 42.1%
O=C(CSc1nnc(-c2c[nH]c3ccccc23)o1)N1CCCCC1 | 69.7* | -12.7% | -18.6% | 25.8* | -2.3% | -13.7%
CN1OC[C@@H]2CN(Cc3ccc4c(c3)OCO4)[C@H](c3ccc(N4CCCCC4)cc3)C[C@@H]21 | . | . | . | . | . | 14.1µM*
SMILES | Shiga inhibitor | AmpC inh detg | AmpC inh no detg | CHX counter | SARS PLP yeast | AMA1-RON2 inh
O=C(c1ccco1)N1CCN(C(=O)c2cnn(-c3ccc(Cl)cc3)c2C2CCNCC2)CC1 | -5.1 | -1.0% | -4.1% | -3.3 | 1.4% | -6.3%
CCN1C(=NCCc2ccccn2)N[C@@H](c2cccc(C(F)(F)F)c2)C(C(=O)OC)=C1C | 9.8 | ? | 16.4% | -2.6 | -4.3% | 28.8%
CC(=O)c1ccc(NC(=O)c2ccn(C(=O)OCC(C)C)n2)cc1 | 55.8* | -4.1% | -9.0% | 70.7* | -11.4% | 1.5%
Cc1ccc(C2=C/C(=C/c3cccs3)C(=O)O2)cc1 | 24.8 | -12.2% | -25.5% | 21.8* | -23.0% | -13.3%
Cc1cccc(-n2ncc3c(NC(C)C)ncnc32)c1 | 79.1* | ? | -15.8% | 52.8* | -13.6% | 13.8%
Nc1c(C(=O)N2CCOCC2)sc2nc3c(cc12)CCCC3 | 20.6 | 3.7% | -4.2% | 17.6* | -15.0% | 6.7%
COc1ccc(/C=C(\C#N)c2nc(-c3cc4c(ccc5ccccc54)oc3=O)cs2)cc1O | -4.1 | 20.0% | . | -2.3 | . | .
COc1ccccc1C(=O)OCc1ccc2sc(C)nc2c1 | 77.9* | -1.5% | -26.3%[2.29 µM] | 28.3* | 12.4% | 13.8%
CC(C)COc1ccc(/C(O)=C2/C(=O)C(=O)N(CCN(C)C)C2c2ccncc2)cc1 (centres undefined) | -4.6 | -1.5% | 8.8% | -1.0 | -2.2% | -4.5%
O=C(/C=C/c1ccccc1Cl)Nc1ccc2c(c1)C(=O)NC2=O | 58.5* | ? | -35.4% | 15.9 | -0.7% | -29.7%
COc1ccc(NC(=O)CSc2nnc(-c3nonc3NC(C)=O)n2C)cc1Cl | . | -2.4% | . | . | . | .
O=C(O)CCc1ccc(-c2ccccc2)n1NC(=O)c1sc2ccccc2c1Cl | -6.7 | 3.6% | -36.6% | -2.8 | -4.3% | -2.0%
CCn1c(/C=C/c2ccccc2Cl)nc2ccccc2c1=O | 74.5* | 1.6% | 26.2% | 30.5* | -3.0% | -7.2%
Clc1cccc(OCc2nc(-c3ccncc3)n[nH]2)c1 | 6.6 | -1.0% | -23.3% | 5.0 | . | 17.7%
CC(C)Oc1ccc(/C(O)=C2/C(=O)C(=O)N(CCN(C)C)C2c2cccs2)cc1 (centres undefined) | 74.1* | -5.1% | -12.2% | 18.3* | -1.0% | 9.4%[11.6 µM]
Cc1ccc(C(=O)N2C(=O)c3cccc(N)c3C2=O)o1 | -14.8 | 1.2% | -9.6% | 5.0 | -0.1% | 4.1%
CCN1CCN(c2ncnc3c2cnn3-c2cccc(C)c2)CC1 | . | 6.2% | . | . | . | .
CCOn1c(=O)c(-c2cccs2)[n+]([O-])c2ccccc21 | -3.6 | -8.2% | -14.4% | 14.6 | -2.7% | 11.9%
CCOC(=O)CNc1c(-c2ccc(OC)cc2)nc2ccc(Cl)cn12 | 35.6* | ? | -18.3% | 20.4* | -30.3% | -10.4%
NC(=O)C1(N2CCCCC2)CCN(Cc2ccc(Br)cc2)CC1 | 13.4 | -5.5% | -10.6% | 25.9* | 0.2% | 2.3%
Cc1cccc(-n2ncc3c(Nc4ccc(F)cc4)ncnc32)c1 | 52.5* | ? | -29.0% | 43.6* | -8.9% | 11.0%
COc1ccc(NC(=O)Nc2ccc(F)c(F)c2)c(OC)c1 | -1.2 | 7.6% | -22.6% | 14.0* | -0.1% | -10.7%
CCOC(=O)c1c(N)sc(C)c1-c1ccccc1 | 2.8 | . | . | 5.9 | . | .
O=c1[nH]c2ccccc2nc1CCc1ccccc1 | 70.7* | -8.7% | -35.2% | 24.2* | -4.4% | -18.2%
COc1ccc2cc(C(=O)N3CCN(C)CC3)[nH]c2c1 | 86.1* | -4.5% | 0.2% | 32.6* | -1.8% | 0.0%
O=C(O)CSc1c2c(nc3cc(C(=O)NCCN4CCOCC4)ccc13)CCC2 | -2.0 | -1.1% | 1.0% | 0.5 | 4.1% | -1.5%
